The values that follow come from PubChem BioAssay AID588522 (NMMLSC, 2011).

Structures are written as SMILES. Out of some 1,700 compounds screened, about 20 (1%) were called active.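 How the source made its calls: active means inhibition above the screen-wide mean plus twice its standard deviation (cut at about 32% in these data); inactive means the rest.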 Shown is part of a subset that was picked to be rich in actives.

The inhibition is the drop in the measured response relative to a control, in per cent.

In the test the test system is Candida albicans drug resistance protein 1 (Cdr1) expressed in S. cerevisiae. In words: inhibitors of Candida albicans Cdr1 efflux pump, confirmation, S. cerevisiae AD/CaCDR1, flow cytometry, cherry pick 1, singleplex (AID 588522). Particulars: S. cerevisiae AD/CaCDR1, Nile Red efflux, at 10 µM, stronger effect = higher value.
In the case of `O=C(CCCCCn1c(=O)[nH]c2ccccc2c1=O)NCCc1c[nH]c2ccccc12`, the inhibition is -0.02% (inactive). Then `COc1ccc(S(=O)(=O)N2CCOC2CNC(=O)C(=O)NCc2ccc(F)cc2)cc1` (stereo unspecified), with 0.04% (inactive); and `O=C(Cc1ccc(Br)cc1)N1CCN(c2ccccn2)CC1`, with -0.06% (inactive); and `Cc1nc2c(C(=O)NCc3ccc4c(c3)OCO4)c[nH]n2c(=O)c1Cc1ccccc1F`, with -0.08% (inactive).

On to `CCCCCCCCCCCCCCCC(=O)OC/C=C(C)/C=C/C=C(C)/C=C/C1=C(C)CCCC1(C)C`, for which the inhibition is 0.11% (inactive).

`CCOc1ccc2nc(Cl)c(C3CC(c4ccccc4)=NN3C(=O)c3cccs3)cc2c1` (stereo unspecified): the inhibition is 0.11% (inactive).

`COc1ccccc1/C=C/C=N/n1c(-c2ccc(Cl)cc2Cl)n[nH]c1=S`: the inhibition was 0.09% (inactive).

Turning to `CN=C(c1ccccc1)c1c(C)cccc1C`, the inhibition is 0.01% (inactive). Then `CCOc1ccc(C2/C(=C(/O)c3ccc4c(c3)CC(C)O4)C(=O)C(=O)N2CCCn2ccnc2)cc1` (stereo unspecified), with 0.05% (inactive). The result for `Cc1cc(C)cc(NC(=O)C(OC(=O)c2ccc(O)cc2)c2ccccc2)c1` (stereo unspecified) reads -0.12% (inactive); that for `COc1cccc(NC(=O)CN(C)C(=O)/C=C/c2cc(OC)ccc2OC)c1`, -0.15% (inactive); that for `C/C(N)=C(/C#N)C(=O)COC(=O)c1cc(-c2cccc(Br)c2)nc2ccccc12`, 0.12% (inactive).

`O=C(OCc1ccc(-c2ccccc2)cc1)c1cccc(O)c1`: the inhibition was 0.08% (inactive).

Regarding `CC(C)C(=O)N1CCC2(CC1)Oc1ccc(F)cc1C(=O)C21CC(c2ccccc2)=NO1` (stereo unspecified), the inhibition was 0.01% (inactive). As to `Cc1ccc(Cn2nnc3c(=O)[nH]c(C4CCN(S(=O)(=O)/C=C/c5ccccc5)CC4)nc32)cc1`, the inhibition was -0.06% (inactive). The result for `COc1ccc(C(=O)NC2CCCc3c2cnn3-c2cccc(C)c2C)c(OC)n1` (stereo unspecified) reads -0.29% (inactive). Turning to `COc1ccc(C(=O)NC(=S)Nc2ccc(N3CCCC3)cc2)cc1OC`, the inhibition was -0.15% (inactive).

In the case of `C=CCC[C@@H](Cc1ccc(F)cc1)C(=O)OC[C@H](Cc1c[nH]c2ccccc12)NC(=O)[C@@H](CC=C)CC(=O)N(CCO)Cc1ccccc1`, the inhibition is 0.17% (inactive). The result for `CCOC(=O)CNC(=O)CSc1nnnn1-c1cc(C)ccc1C` reads -0.03% (inactive). The result for `CCNc1c(NS(=O)(=O)c2ccc(C3CCCCC3)cc2)c(=O)oc2ccccc12` reads -0.2% (inactive); that for `CN(C)S(=O)(=O)c1cc(C(=O)Nc2ccn(C)n2)c(Cl)cc1Cl`, -0.51% (inactive); that for `Cc1ccc(OCc2cc(C(=O)N(C)CCc3ccccc3)no2)cc1C`, -0.15% (inactive).

Consider `COc1ccc(C(=O)NC2CC(C)(C)Cc3c2cnn3-c2ccccc2)c(OC)c1` (stereo unspecified), for which the inhibition is -0.08% (inactive). The result for `Cc1oc2cc3oc(=O)ccc3cc2c1C` reads -0.1% (inactive); that for `CCOc1ccc(/C=C2\SC(=S)N(NC(=O)c3ccncc3)C2=O)cc1OC`, -0.06% (inactive). In the case of `O=C(/C=C/c1c(Cl)cccc1Cl)NCc1ccccc1`, the inhibition is -0.01% (inactive). The result for `CSCCC(NS(=O)(=O)c1ccc(C)cc1)C(=O)N1CCCC1` (stereo unspecified) reads -0.1% (inactive); that for `CCNC(=O)c1c(O)c2cccc3c2n(c1=O)CC3`, -0.08% (inactive); that for `COc1ccccc1CSc1ncc(-c2ccc([N+](=O)[O-])cc2)[nH]1`, -0.02% (inactive).

As for `Cc1csc(NC(=O)c2ccc(-c3ccc(Cl)cc3Cl)o2)n1`, the inhibition was 0.16% (inactive). Consider `COc1ccc(/C=C(\C#N)c2c[nH]c3ccccc23)cc1`, for which the inhibition is -0.2% (inactive). Take `COc1ccc(-c2sc3ccccc3c2-c2ccc(OCCN3CCOCC3)cc2)cc1`: the inhibition was -0.26% (inactive). Then `COc1ccccc1NC(=O)C1CCCN1S(=O)(=O)c1ccc(Cl)cc1` (stereo unspecified), with -0.03% (inactive); and `O=C(NCc1ccccc1)C(=O)NCC1OCCN1S(=O)(=O)c1ccc(Br)cc1` (stereo unspecified), with -0.27% (inactive); and `COc1ccc2[nH]c3c(C)c4cc[n+](C)cc4c(C)c3c2c1`, with 0.08% (inactive). `O=C(Cc1ccccc1)NCC1OCCc2ccccc21` (stereo unspecified): the inhibition was -0.03% (inactive). Consider `Cc1ccc(Cn2c(C)nc3c(c2=O)c2nc4ccccc4nc2n3Cc2ccco2)cc1`, for which the inhibition was 0.09% (inactive). Turning to `CCOC(=O)c1c(NC(=S)NC(=O)c2ccco2)sc2c1CCCC2`, the inhibition was -0.31% (inactive).

Regarding `CCCCN1C(=O)/C(=C/C=C2/C=Cc3ccccc3N2CC)SC1=S`, the inhibition was -0.08% (inactive). On to `CCOc1ccccc1/C=c1\sc2nc(-c3ccco3)nn2c1=O`, for which the inhibition is 0.21% (inactive). As to `O=C(CN1C(=O)C2C3CCC(C3)C2C1=O)Oc1ccc2ccccc2c1` (stereo unspecified), the inhibition was -0.01% (inactive). With `COc1ccc(C(=O)C2CCCN(Cc3cccn3-c3ccccn3)C2)c(C)c1` (stereo unspecified), the inhibition was 0.01% (inactive). Then `CCCCOc1ccc(C(=O)NCC(=O)OCC(=O)c2c(N)n(C)c(=O)n(C)c2=O)cc1`, with 106% (active); and `CC(/C=C/c1ccccc1)=N\NC(=O)C1CC1(C)c1ccccc1` (stereo unspecified), with -0.03% (inactive). For the molecule `NNC(=O)COc1ccc(C2SCCS2)cc1`, the inhibition was -0.06% (inactive). The result for `Cc1ccc(N=C2NC(=O)/C(=C/C=C/c3ccco3)S2)cc1C` reads 0.36% (inactive); that for `C[n+]1ccc(/C=C/c2c[nH]c3ccccc23)cc1`, 3.85% (inactive); that for `CCCc1nnc(SCC(=O)Nc2ccc(C(=O)OCC)cc2)o1`, 0.53% (inactive). Regarding `COc1ccc2sc(-c3ccccc3OC)c(-c3ccc(OCCN4CCCC4)cc3)c2c1`, the inhibition was 4.57% (inactive). The result for `O=C1NC(=O)C2C1C(c1ccc([N+](=O)[O-])cc1)=NN2Cc1ccccc1` (stereo unspecified) reads 0.24% (inactive); that for `CCCCCC(=O)Nc1ccc(C(=O)N/N=C/c2ccc([N+](=O)[O-])cc2)cc1`, 0.01% (inactive). Then `O=C(CNC(=O)c1ccc(-c2ccccc2)cc1)OCc1ccc(Cl)cc1`, with 0.15% (inactive); and `CCc1ccc(NC(=O)Cn2ncn3c(cc4ccccc43)c2=O)cc1`, with -0.23% (inactive). For the molecule `Cc1ccc(/C=C(\C#N)C(=O)Nc2cccc3ncccc23)o1`, the inhibition is -0.54% (inactive). For `O=S(=O)(c1ccccc1)N1CCc2ccccc21`, the inhibition was 0.54% (inactive). For the molecule `CN1CCN(S(=O)(=O)c2ccc(NC(=S)NC(=O)C3CC3)cc2)CC1`, the inhibition was -0.08% (inactive). Take `CC[n+]1cc(C)ccc1/C=C/c1ccc(N(C)C)cc1`: the inhibition was 4.74% (inactive). As to `Cc1nn(C)cc1N1C(=O)c2cccc3c(N)ccc(c23)C1=O`, the inhibition is -0.53% (inactive). Consider `COc1cccc(-c2sc3ccc(OC)cc3c2-c2ccc(OCCN3CCCCC3)cc2)c1`, for which the inhibition was 45.4% (active). Then `CCCc1nc(N2CCN(C)CC2)c2sc(=S)n(-c3ccccc3)c2n1`, with 0.07% (inactive).

On to `O=C(CSc1nnc(-c2cccnc2)n1Cc1ccco1)c1ccc(Cl)c(Cl)c1`, for which the inhibition was -0.04% (inactive).

With `CC(/C=N/NC(=O)c1cc(-c2ccc3ccccc3c2)n[nH]1)=C\c1ccco1`, the inhibition is -0.15% (inactive). For the molecule `O=C(Cn1c(COc2ccccc2)nc2ccccc21)Nc1cc(Cl)c(Cl)cc1Cl`, the inhibition is 0.09% (inactive).

For the molecule `CC1CCc2c(sc(NC(=O)c3ccc(Cn4cc(Br)cn4)o3)c2C(N)=O)C1` (stereo unspecified), the inhibition was -0.03% (inactive).

For `Cc1nn(C)cc1C(=O)Nc1ccccc1Br`, the inhibition was -0.09% (inactive).

As for `Cc1cc(C(=O)Nc2ccc(C)c(S(=O)(=O)N3CCOCC3)c2)c2ccccc2n1`, the inhibition was -0.08% (inactive). With `Cc1ccc2[nH]c3c(=O)n(CC(=O)NCCc4ccc(Cl)cc4)ncc3c2c1`, the inhibition is 0.27% (inactive). As to `CC12CCC(C(=O)N(c3cccc(Cl)c3)C1=O)C2(C)C` (stereo unspecified), the inhibition was 0.11% (inactive). As for `O=C(Nc1ccc(NC(=O)c2cccs2)cc1)c1ccc2ccccc2c1`, the inhibition is 0.04% (inactive). The result for `CSCCC(NC(=O)COc1ccccc1)C(=O)OCCOc1ccc(Br)cc1` (stereo unspecified) reads -0.03% (inactive); that for `Cc1cc(/C=N/NC(=O)CC2(C)OCCO2)c(C)n1-c1ccc(Cl)c(Cl)c1`, 0.13% (inactive); that for `CCn1c(/C=C/c2ccc([N+](=O)[O-])o2)nc2ccccc2c1=O`, 0.83% (inactive). Turning to `COc1ccc(NC(=S)N2CCc3cc(OC)c(OC)cc3C2)cc1`, the inhibition was 0.16% (inactive). `Cc1c(CCOC(=O)CC23CC4CC(CC(C)(C4)C2)C3)sc[n+]1Cc1ccc([N+](=O)[O-])cc1`: the inhibition was 0.01% (inactive). Take `Cc1cccc(NC(=O)COc2ccccc2C)n1`: the inhibition is -0.06% (inactive). The result for `Cc1ccc2c(c1)NC(=O)[C@@]1(C)[C@@H](c3ccccc3)[C@H]3COc4ccc(Cl)cc4[C@@H]3N1C2=O` reads 0.07% (inactive).
